Source: PubChem (Broad Institute)
miR122 inh – miR-122 Renilla sensor signal increase in Huh7, primary screen, miR-122 inhibitor project, cell-based, single point, plate reader; activation (reporter increase), % at 12.5 µM; 0.3% of 340,000 active; Huh7 miR-122 Renilla luciferase sensor, 48 h; neutral wells = 0, positive control = 100;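 active = mean replicate activation score at least 90 and every replicate individually at or above 90; inconclusive = only one of the two criteria met; inactive = neither criterion met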;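 also: higher luciferase means less miR-122 activity so hits act as miR-122 inhibitors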
MITF TRPM1 HTS – activators of MITF-driven TRPM1 promoter reporter, primary screen, cell-based, SK-MEL-5, luciferase, single point; SK-MEL-5 TRPM1-promoter luciferase, 24 h; % of positive control, neutral wells = 0; activation, % at 12.5 µM; 0.75% of 300,000 active; AID 588334, 2011;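 active = mean activation of at least 80% with every replicate also reaching 80%; inconclusive = mean reaches 80% but some replicate falls short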;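 also: 0% = neutral control wells and 100% = parthenolide positive control wells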
esBAF inh – Bmi1 luciferase reporter increase in mESCs, primary screen, esBAF inhibitor project, mouse ES cells, Bmi1 luciferase knock-in, single point. reporter increase, % at 12.5 µM. 24 h; 100% = twice the neutral-well signal. 2% of 350,000 active; in the data active = activation above about 40%; inconclusive = no clear call, values can overlap the other calls;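 also: 0% = median of the plate's neutral control wells and 100% = double that signal; a rise in the Bmi1 reporter signal indicates esBAF inhibition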
Wnt act – Wnt/beta-catenin pathway activators, primary screen, cell-based, plate reader, single point; Wnt/beta-catenin reporter cell assay, activator; activation, % at 9.35 µM; 1.2% of 300,000 active; in the data active = activation above about 30%, passing the limit was not always enough; inconclusive = no clear call, values can overlap the other calls;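 also: 0% = neutral control wells and 100% = positive control wells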
Env fusion inh – inhibitors of HIV-1 Env-driven cell-cell fusion, primary screen, HeLa-JRFL effector, CEM21 target cells, luciferase; inhibition, % at 12.3 µM; 1.1% of 360,000 active;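 active = mean replicate inhibition score of at least 50 and every replicate individually at or above 50; inconclusive = only one of the two criteria met; inactive = mean below 50 and not all replicates reaching 50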;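 also: 0% = plate neutral controls and 100% = maraviroc near 300 nM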
The depositor's hits bear a star; ? = inconclusive; nt = no result given; [ ] = remark or other dose. Sampled rows, rich in hits. Any-hit rate of the full collection: about 3.4%.

SMILES	miR122 inh	MITF TRPM1 HTS	esBAF inh	Wnt act	Env fusion inh
Nc1c(C(=O)c2ccc(Cl)cc2)sc2nc3c(cc12)CCC3	-13	152*	nt	-3	-10
CCOc1ccc(NC(=O)c2nnn(CC(=O)Nc3ccccc3OC)c2N)cc1	-3	16	44*	nt	nt
Cc1ccc(N/N=C/C=C/c2ccco2)cc1	nt	99*	nt	27	-119
Cc1ccc(NC(=O)c2ccc(F)cc2)nc1	nt	61	nt	51*	-51
c1ccc(-c2csc(N3CCOCC3)n2)cc1	-14	81*	60*	39*	-246
Oc1ccc(/C=N/NC(=S)NCC2CCCO2)cc1 (centres undefined)	-2	9	5	nt	nt
O=C(N[C@@H]1CC[C@@H](CCNC(=O)C2CCCC2)O[C@H]1CO)c1ccncc1	1[16.7 µM]	nt	1	nt	10[16.7 µM]
O=C(NCc1ccc2c(c1)OCO2)Nc1cccc(Cl)c1	-2	80*	67*	11	-14
Cc1ccc(-n2nnc(-c3cnc4ccccc4c3)n2)cc1	9	-6	-37	23	-44
O=C(C1CC1)N1C[C@@H]2[C@H](c3ccccc31)[C@@H](CO)N2C(=O)c1cccc(F)c1	-17[16.7 µM]	nt	-2	nt	nt
C/C=C/c1ccc2c(c1)O[C@H](CN(C)C(=O)c1ccccc1F)[C@@H](C)CN([C@@H](C)CO)S2(=O)=O	52[16.7 µM]	nt	3	nt	-2[16.7 µM]
COCC(=O)Nc1ccc2c(c1)OC[C@H](C)N(C(=O)C1CCCC1)C[C@@H](C)[C@@H](OC)CN(C)C2=O	1[16.7 µM]	nt	-1	nt	-18[16.7 µM]
CCCCOCCCNC(=O)C[C@H]1C[C@@]2(C(=O)OC)C(=C[C@H](C(C)(C)C)O[C@@H]2C)N(CCC2=CCCCC2)C1=O	nt	nt	nt	-11	66*
COCC(=O)Nc1ccc2c(c1)C(=O)N(C)[C@H]1CC[C@@H](CC(=O)O)O[C@H]1CO2	262*[16.7 µM]	nt	0	nt	-26[16.7 µM]
CC1Cc2ccccc2N1C(=O)CSc1nc2ccccc2s1 (centres undefined)	5	-5	nt	11	26
CCOC(=O)c1c(C)[nH]c(C(=O)OCC(=O)c2ccccc2)c1C	nt	122*	45*	49*	-181
CC(C)NC(=O)Nc1ccc2c(c1)C(=O)N([C@@H](C)CO)C[C@@H](C)[C@H](CN(C)S(C)(=O)=O)OCCCC[C@@H](C)O2	2[16.7 µM]	nt	-4	nt	30[16.7 µM]
Cc1cc2oc(C(=O)Nc3nonc3C)c(C)c2cc1C	-5	120*	77*	?	-112
N#CCCN1CCN(C(=S)c2ccc(-c3cc(Cl)ccc3Cl)o2)CC1	-2	nt	-8	nt	29
C[C@H](CO)N1C[C@H](C)[C@@H](CN(C)Cc2ccccc2)Oc2ncc(Br)cc2C1=O	11[16.7 µM]	nt	-4	nt	-7[16.7 µM]
O=C(O)c1cc(N/N=C/c2ccc(OCc3ccccc3)cc2)ccc1Cl	nt	58	nt	12	-66
COc1ccc(-c2ccc3c(c2)O[C@@H](CN(C)CC2CC2)[C@@H](C)CN([C@H](C)CO)S3(=O)=O)cc1	-4[16.7 µM]	nt	-2	nt	-4[16.7 µM]
Cc1cccc(S(=O)(=O)N(C)C[C@@H]2OCc3ccccc3-c3c(n(C)c4ccccc34)C(=O)N([C@@H](C)CO)C[C@@H]2C)c1	nt	nt	8	nt	nt
O=c1[nH]c(CSc2nc3ccccc3s2)nc2ccccc12	2	30	47*	28	-4
COc1ccc(OC)c(/C=N/N(C)c2ccccc2)c1	-2	96*	73*	nt	nt
SMILES	miR122 inh	MITF TRPM1 HTS	esBAF inh	Wnt act	Env fusion inh
COc1ccc(NC(=O)Nc2ccc3c(c2)C(=O)N([C@@H](C)CO)C[C@H](C)[C@H](CN(C)S(=O)(=O)c2ccc(OC)cc2)O3)cc1	-20[16.7 µM]	nt	-4	nt	83*[16.7 µM]
Oc1ccccc1C=NN=CC=Cc1ccccc1	nt	46	nt	-3	-82
Cc1ccc(/C=N/NC(=O)C2(C)CC2(Br)Br)cc1 (centres undefined)	nt	-6	4	3	5
Fc1ccc(-c2nc(-c3cccs3)no2)cc1	nt	58	nt	-6	-80
COc1ccc(OCc2n(CC(=O)OC3CC(C)CCC3C(C)C)c3ccccc3[n+]2C)cc1 (centres undefined)	-25	-79	-17	15	87*
CCCC(=O)Nc1ccc(NC(=O)c2cc3ccccc3o2)c(OC)c1	-4	64	53*	2	-26
CCCNC(=O)NC[C@@H]1[C@@H](c2ccc(C3=CCCC3)cc2)[C@@H](CO)N1C(=O)CC	143*[16.7 µM]	nt	-3	nt	nt
CC(C)N1C(=O)S/C(=C\c2ccc(-c3ccc(Cl)c(C(=O)O)c3)o2)C1=O	-4	nt	48*	30	-120
C[C@@H]1CN([C@H](C)CO)C(=O)c2c(c3ccccc3n2C)-c2ccccc2CO[C@@H]1CN(C)C(=O)N[C@H](C)c1ccccc1	nt	nt	-9	nt	-31[16.7 µM]
C/C(=N\NS(=O)(=O)c1ccc([N+](=O)[O-])cc1)c1ccc(NC(=O)c2ccco2)cc1	1	68	0	34*	-11
Clc1ccccc1CN(Cc1ccccc1)C(c1cccs1)c1nnnn1C1CCCC1 (centres undefined)	41	0	-14	-11	83*
COC(=O)C(=Cc1ccc(OCc2ccc([N+](=O)[O-])cc2)c(OC)c1)C(=O)OC	-5	-31	74*	nt	nt
C[C@@H]1CN([C@H](C)CO)C(=O)c2cc(-c3cccnc3)cnc2O[C@@H]1CN(C)C(=O)C1CCCCC1	-1[16.7 µM]	nt	-5	nt	-22[16.7 µM]
c1ccc(-c2cc3nccc(-c4ccccn4)n3n2)cc1	nt	127*	nt	19	-50
COc1ccc(CN(C)C(C)C(=O)Nc2ccc(S(=O)(=O)N3CCCCC3)cc2)cc1F (centres undefined)	nt	-3	24	34*	nt
O=C(C[C@H]1C=C[C@@H](NC(=O)C2CCC2)[C@@H](CO)O1)NCCCN1CCOCC1	2[16.7 µM]	nt	-8	nt	10[16.7 µM]
O=C(NC(=S)Nc1ccc(N2CCCCC2)c(Cl)c1)c1ccc2c(c1)OCCO2	3	-24	6	-1	70*
Cc1ccsc1C(=O)OCC(=O)Nc1nnc(-c2ccccc2)o1	nt	3	1	0	5
O=C(c1cccc(Cl)c1)N1CCC(=O)N(C(COCc2cccc(Cl)c2)Cc2ccccc2)CC1 (centres undefined)	1	-7	-45	-6	60*
COc1cccc(-c2cc3nc(Nc4ccc(OC)c(OC)c4)n(C)c(=O)c3s2)c1	1	nt	53*	0	-64
